A short description of experiment [1]: Nuclear factor erythroid 2-related factor 2/antioxidant responsive element (Nrf2/ARE) small molecule agonists: qHTS cell viability counter screen in human keratinocytes (AID 1919968; active = well fitted curve in the direction sought with a large enough effect in the repeat runs; an effect the other way counts as inactive or inconclusive; also: nearly all actives have a fitted effect of over 55% in size). Summed up:
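KeratinoSens cells (HaCaT keratinocytes stably carrying an ARE-luciferase reporter) were seeded at 1,500 cells/well and rested 5 h at 37 C/5% CO2. They were then exposed to compounds in DMSO for 23 h. Viability was read by CellTiter-Fluor fluorescence after 1 h.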
A general note: In qHTS, concentration-response curves come from the screen itself.

Experiment [2] is described as follows: Nuclear factor erythroid 2-related factor 2/antioxidant responsive element (Nrf2/ARE) small molecule agonists: luciferase reporter gene qHTS assay in human keratinocytes (AID 1919969). Also: nearly all actives have a fitted effect of over 35% in size.
The target in experiment [3] is Gonadotropin-releasing hormone receptor (Homo sapiens) (UniProt P30968). As to the kind of experiment: Human gonadotropin-releasing hormone receptor (GnRHR) small molecule agonists, calcium flux assay in GnRHR-HEK293 cells (AID 1920063). Also: nearly all actives have a fitted effect of over 35% in size. Summed up: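 HEK293 cells stably expressing human GnRHR were plated 18 h at 37 °C, loaded with calcium dye 1 h at 37 °C, then given compound in agonist mode; fluorescence (Ex/Em 480/540) read kinetically for 3 min at 1 s intervals.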
Chain of Gonadotropin-releasing hormone receptor (Homo sapiens) (P30968 whole entry, looked up): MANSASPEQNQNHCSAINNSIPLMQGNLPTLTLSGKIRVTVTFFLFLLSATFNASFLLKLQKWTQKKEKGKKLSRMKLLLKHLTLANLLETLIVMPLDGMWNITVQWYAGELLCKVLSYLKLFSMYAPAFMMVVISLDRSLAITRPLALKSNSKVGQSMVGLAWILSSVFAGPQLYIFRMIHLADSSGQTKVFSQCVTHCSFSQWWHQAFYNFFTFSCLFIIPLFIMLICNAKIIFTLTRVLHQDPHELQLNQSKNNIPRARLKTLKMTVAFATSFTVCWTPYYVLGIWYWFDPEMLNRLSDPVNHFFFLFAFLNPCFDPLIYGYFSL

The target in experiment [4] is KiSS-1 receptor (Homo sapiens) (UniProt Q969F8). As to the kind of experiment: Human kisspeptin (KISS1R) small molecule agonists, calcium flux assay in KISS1R-HEK293 cells (AID 1920064; active = well fitted curve in the direction sought with a large enough effect in the repeat runs; an effect the other way counts as inactive or inconclusive). The method, boiled down:
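HEK293 cells stably expressing human KISS1R were plated 18 h at 37 °C, loaded with calcium dye for 1 h at 37 °C, then given compound by pin tool. Fluorescence (Ex/Em 480/540) was read kinetically for 3 min.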
Background: Calcium assays in cells follow changes in intracellular calcium, usually with a dye or a luminescent sensor.

A short description of experiment [5]: G protein-coupled receptor (GPCR) small molecule agonists, calcium flux assay: HEK293 wild type cell line counter screen (AID 1920065). Summed up:
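Cells were plated and cultured 18 h at 37 C/5% CO2, then loaded with calcium dye for 1 h at 37 C. Compounds in DMSO were pin-transferred in agonist mode, and fluorescence (Ex/Em 480/540) was read kinetically for 3 min at 1 s intervals.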

Experiment [6] can be described thus: p53 small molecule agonists, cell-based qHTS assay with human liver microsomes: qHTS cell viability counter screen (AID 1963579). Also: nearly all actives have a fitted effect of over 45% in size. The method, boiled down: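 Metabolic activation used human liver microsomes and NADPH, both 0.5 mg/mL final, over 16 hours at 37 C on p53RE-bla cells (4,000/well). Cytotoxicity measured by CellTiter-Glo luminescence, 30 min at room temperature.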

Experiment [7] can be described thus: p53 small molecule agonists, cell-based qHTS assay with rat liver microsomes: qHTS cell viability counter screen (AID 1963580). Also: nearly all actives have a fitted effect of over 45% in size. Summed up: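 Intracellular ATP, by CellTiter-Glo luminescence, defines viability. HCT-116 p53RE-bla cells, 4,000 per well, were compound-treated in the presence of rat liver microsomes and NADPH for 16 h at 37 C.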
Experiment [8] is described as follows: p53 small molecule agonists, cell-based qHTS assay: qHTS cell viability counter screen (AID 1963581). Also: nearly all actives have a fitted effect of over 45% in size. The method, boiled down: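 p53RE-bla HCT-116 cells were exposed to compounds for 16 h at 37 C; after the beta-lactamase FRET read in the same wells, CellTiter-Glo was added and luminescence (intracellular ATP) read after 30 min at room temperature.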
The target in experiment [9] is 5-hydroxytryptamine receptor 2A (Homo sapiens) (UniProt P28223). As to the kind of experiment: 5-hydroxytryptamine receptor 2A (HTR2A) small molecule antagonists, cell-based qHTS assay (AID 1963586). Also: nearly all actives have a fitted effect of over 45% in size. Also: potency is read from the fitted curve at half-maximal effect. Summed up: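 Antagonist-mode intracellular calcium assay: DOI (4 nM) added after 5 min compound pre-incubation at room temperature to dye-loaded HTR2A-CHO cells. Fluorescence followed for 3 min, sampled every second.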
Chain of 5-hydroxytryptamine receptor 2A (Homo sapiens) (P28223 whole entry, looked up): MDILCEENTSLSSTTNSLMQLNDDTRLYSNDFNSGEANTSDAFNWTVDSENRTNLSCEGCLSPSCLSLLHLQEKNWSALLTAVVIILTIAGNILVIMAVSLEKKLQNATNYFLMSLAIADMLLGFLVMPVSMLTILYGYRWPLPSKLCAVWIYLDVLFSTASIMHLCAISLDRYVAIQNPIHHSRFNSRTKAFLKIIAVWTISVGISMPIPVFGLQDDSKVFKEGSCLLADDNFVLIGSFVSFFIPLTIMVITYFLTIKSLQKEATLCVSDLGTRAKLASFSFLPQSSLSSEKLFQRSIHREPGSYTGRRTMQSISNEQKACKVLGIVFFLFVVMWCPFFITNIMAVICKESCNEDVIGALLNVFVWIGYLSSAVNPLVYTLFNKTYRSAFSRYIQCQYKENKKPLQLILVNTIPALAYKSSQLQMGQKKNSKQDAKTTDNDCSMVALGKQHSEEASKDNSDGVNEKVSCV

Experiment [10] shares this target. As to the kind of experiment: 5-hydroxytryptamine receptor 2A (HTR2A) small molecule agonists, cell-based qHTS assay (AID 1963587). Also: nearly all actives have a fitted effect of over 30% in size. The method, boiled down:
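Kinetic calcium-flux fluorescence (2 min, 1 sec intervals) after compound addition in agonist mode. HTR2A-CHO cells were cultured 18 h, then dye-loaded 1 h at 37 C.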

The target of experiment [11] is Muscarinic acetylcholine receptor M1 (Homo sapiens) (UniProt P11229). The experiment can be described thus: Cholinergic receptor muscarinic 1 (CHRM1) small molecule antagonists, cell-based qHTS assay (AID 1963588). Also: nearly all actives have a fitted effect of over 40% in size. The method, boiled down:
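CHRM1-CHO calcium-flux assay, antagonist mode. Cells were seeded 18 h, dye-loaded 1 h at 37 C and given compound for 5 min at RT, then acetylcholine was added at 50nM. FDSS fluorescence was read 3 min; 15 concentrations, three runs.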

Experiment [12] shares this target. The experiment can be described thus: Cholinergic receptor muscarinic 1 (CHRM1) small molecule agonists, cell-based qHTS assay (AID 1963589). Also: nearly all actives have a fitted effect of over 35% in size. The method, boiled down:
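CHO cells stably expressing human CHRM1, seeded 18 h at 37 C/5% CO2, dye-loaded 1 h at 37 C, then given compound in agonist mode; intracellular calcium fluorescence read kinetically at 1 s intervals. Fifteen concentrations, three independent runs.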

A short description of experiment [13]: cAMP Responsive Elements (CRE) small molecule agonists, cell-based qHTS assay (AID 1963590). The method, boiled down:
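CRE-bla HEK 293T cells in DMEM with 10% dialyzed FBS, NEAA, pyruvate and 25 mM HEPES were plated 18 h at 37 C/5% CO2, then exposed to compounds in DMSO for 3 h before LiveBLAzer B/G FRET substrate addition.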

Experiment [14] can be described thus: cAMP Responsive Elements (CRE) small molecule antagonists, cell-based qHTS assay (AID 1963591; active = well fitted inhibition curve with a large enough effect in the signal ratio in the repeat runs, not every such curve was filed as active; the % refers to the signal ratio). Summed up: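 CRE-bla HEK293T cells were plated 18 h at 37 °C/5% CO2, pinned with compound in DMSO, then stimulated with NKH477 at 0.25 uM final for 3 h. LiveBLAzer B/G FRET substrate was added and plates incubated 2 h at room temperature.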
For experiment [15], the target named is Beta-2 adrenergic receptor (Homo sapiens) (UniProt P07550). As to the kind of experiment: Adrenergic beta2 receptor (ADRB2) small molecule antagonists, cell-based qHTS assay (AID 1963592). Also: series mostly up to about 92 µM; nearly all actives have a fitted effect of over 50% in size. Summed up:
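Cells (CHO, stable ADRB2 overexpression) incubated 18-20hr at 37C; compounds added from DMSO; agonist mix (1nM isoproterenol, 100uM IBMX, 25uM Ro-20-1724) added; 0.5hr RT; d2-cAMP and anti-cAMP-cryptate added; 1hr RT; 665/615 nm read.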

In experiment [16] the target is D(2) dopamine receptor (Homo sapiens) (UniProt P14416). As to the kind of experiment: Dopamine D2 receptor (DRD2) small molecule agonists, cell-based qHTS assay (AID 1963594). Also: nearly all actives have a fitted effect of over 35% in size. The method, boiled down:
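cAMP accumulation in DRD2-HEK293 cells measured by HTRF after 1 h detection; compounds added 10 min before NKH477 (200nM […]) forskolin-analogue stimulation, 30 min at room temperature, with Ro20-1724 present at 0.1 mM final.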

The target is the same in experiment [17]. As to the kind of experiment: Dopamine D2 receptor (DRD2) small molecule antagonists, cell-based qHTS assay (AID 1963595; active = well fitted inhibition curve with a large enough effect in the signal ratio in the repeat runs, with a control signal flat; the % refers to the signal ratio). Summed up:
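Cells were plated and grown for 24 h at 37 °C. Ro20-1724 (0.1 mM final) went in first, then compound for 10 min. NKH477 (200 nM) with quinpirole (12 nM) followed for 30 min at RT, then HTRF detection reagents for 1 h.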

In experiment [18] the target is Beta-2 adrenergic receptor (Homo sapiens) (UniProt P07550). As to the kind of experiment: Adrenergic beta2 receptor (ADRB2) small molecule agonists, cell-based qHTS assay (AID 1963593).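 Also: CHO cells stably overexpressing human ADRB2.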 The method, boiled down: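 CHO cells stably over-expressing ADRB2 were plated overnight at 37C, then dosed with compounds plus a stimulation mix containing 100uM IBMX and 25uM Ro-20-1724 for 0.5hr at room temperature. cAMP was measured by HTRF competition, 1hr.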
Chain of Beta-2 adrenergic receptor (Homo sapiens) (P07550 whole entry, looked up): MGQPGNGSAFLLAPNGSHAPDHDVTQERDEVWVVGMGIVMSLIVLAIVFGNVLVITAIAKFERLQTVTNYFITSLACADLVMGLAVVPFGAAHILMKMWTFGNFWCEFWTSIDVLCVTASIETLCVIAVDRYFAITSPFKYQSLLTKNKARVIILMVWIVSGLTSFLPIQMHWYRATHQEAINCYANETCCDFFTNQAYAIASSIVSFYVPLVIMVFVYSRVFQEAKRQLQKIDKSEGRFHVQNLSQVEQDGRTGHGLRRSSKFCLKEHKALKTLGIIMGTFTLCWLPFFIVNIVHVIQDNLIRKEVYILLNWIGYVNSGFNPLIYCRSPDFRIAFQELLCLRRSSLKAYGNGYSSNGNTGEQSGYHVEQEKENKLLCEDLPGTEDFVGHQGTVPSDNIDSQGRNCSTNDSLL

A number with no mark means an inactive call. Results filed as inconclusive are left out. Activity calls are given as the source filed them. Unless noted, calls follow the shape of the full dose curve.

Experimental findings from PubChem BioAssay (Tox21) are described below.

Chain of KiSS-1 receptor (Homo sapiens) (Q969F8 whole entry, looked up): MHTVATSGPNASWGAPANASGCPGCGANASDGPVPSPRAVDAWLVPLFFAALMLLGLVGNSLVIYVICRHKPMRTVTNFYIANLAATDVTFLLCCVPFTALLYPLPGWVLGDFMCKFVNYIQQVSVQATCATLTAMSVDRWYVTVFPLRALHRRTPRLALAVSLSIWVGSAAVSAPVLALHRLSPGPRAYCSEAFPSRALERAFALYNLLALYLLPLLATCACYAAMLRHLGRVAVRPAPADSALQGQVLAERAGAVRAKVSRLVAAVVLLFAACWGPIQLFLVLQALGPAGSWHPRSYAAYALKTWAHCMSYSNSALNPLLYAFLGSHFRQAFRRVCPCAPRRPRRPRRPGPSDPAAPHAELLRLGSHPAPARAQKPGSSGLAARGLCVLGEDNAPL
Chain of D(2) dopamine receptor (Homo sapiens) (P14416 whole entry, looked up): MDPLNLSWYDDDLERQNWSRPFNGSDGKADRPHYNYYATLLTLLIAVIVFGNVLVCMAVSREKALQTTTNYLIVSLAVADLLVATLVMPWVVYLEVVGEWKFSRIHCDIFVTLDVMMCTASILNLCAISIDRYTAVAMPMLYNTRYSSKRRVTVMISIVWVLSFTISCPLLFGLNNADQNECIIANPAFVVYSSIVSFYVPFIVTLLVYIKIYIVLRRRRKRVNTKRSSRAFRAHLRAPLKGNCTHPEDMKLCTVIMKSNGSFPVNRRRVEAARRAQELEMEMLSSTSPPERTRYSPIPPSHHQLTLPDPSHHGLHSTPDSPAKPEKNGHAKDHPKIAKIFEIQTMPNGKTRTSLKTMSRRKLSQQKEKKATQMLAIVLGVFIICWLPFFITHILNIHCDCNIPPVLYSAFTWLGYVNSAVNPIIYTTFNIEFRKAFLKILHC
Chain of Muscarinic acetylcholine receptor M1 (Homo sapiens) (P11229 whole entry, looked up): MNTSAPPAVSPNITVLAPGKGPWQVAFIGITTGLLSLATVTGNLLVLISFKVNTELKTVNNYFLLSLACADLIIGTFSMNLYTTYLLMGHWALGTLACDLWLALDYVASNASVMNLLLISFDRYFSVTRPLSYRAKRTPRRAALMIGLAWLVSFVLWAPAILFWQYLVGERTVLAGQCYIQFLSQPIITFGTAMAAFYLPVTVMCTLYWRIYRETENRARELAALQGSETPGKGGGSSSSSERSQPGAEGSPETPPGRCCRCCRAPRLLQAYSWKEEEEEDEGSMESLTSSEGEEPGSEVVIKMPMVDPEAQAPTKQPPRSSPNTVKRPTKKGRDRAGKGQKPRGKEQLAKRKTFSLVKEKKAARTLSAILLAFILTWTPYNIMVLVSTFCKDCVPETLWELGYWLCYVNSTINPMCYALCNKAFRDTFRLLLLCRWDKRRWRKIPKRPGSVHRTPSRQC

`CC(=O)OCC(=O)[C@@]1(O)[C@H](C)C[C@H]2[C@@H]3CCC4=CC(=O)C=C[C@]4(C)[C@@]3(F)[C@@H](O)C[C@@]21C`: the Potency entry in experiment [1], in experiment [2], in [3], in experiment [4], in experiment [5] and in experiment [6] was “inactive” throughout. For the same compound, the Potency entry in experiment [7], in experiment [8], in experiment [9], in experiment [10], in [11] and in experiment [12] was “inactive” in each case. For the same compound, the Potency entry in experiment [13], in experiment [14], in experiment [15], in experiment [16] and in experiment [17] was “inactive” in each case.

Consider `C1COCO1`, for which the Potency result in experiment [1], in experiment [2], in [3], in experiment [4], in experiment [5] and in experiment [6] was “inactive” throughout. For the same compound, the Potency entry in [7], in experiment [8], in experiment [9], in [10], in [11] and in [12] was “inactive” throughout. The Potency result in experiment [13], in experiment [14], in experiment [15], in [18], in experiment [16] and in experiment [17] was “inactive” in each case.

`C=C1CC[C@H]2C[C@@H]1C2(C)C`: the Potency entry in experiment [1], in experiment [2], in experiment [3], in experiment [4], in experiment [5] and in experiment [6] was “inactive” throughout. Also, the Potency entry in experiment [7], in experiment [8], in experiment [9], in [10], in experiment [11] and in experiment [12] was “inactive” each time. Further, the Potency entry in [13], in [14], in experiment [15], in [18], in experiment [16] and in [17] was “inactive” each time.

For `CC(N=C(NC#N)Nc1ccncc1)C(C)(C)C` (configuration not stated), the Potency result in experiment [1], in experiment [2], in [3], in experiment [4], in experiment [5] and in experiment [6] was “inactive” each time. Moreover, the Potency result in experiment [7], in experiment [8], in [9], in [10], in experiment [11] and in experiment [12] was “inactive” throughout. Further, the Potency result in experiment [13], in [14], in experiment [15], in experiment [16] and in [17] was “inactive” throughout.

On to `Cc1ccc(C#N)cc1`, for which the Potency result in [1], in [2], in experiment [3], in experiment [4], in experiment [5] and in experiment [6] was “inactive” throughout. Besides, the Potency result in experiment [7], in experiment [8], in experiment [9], in [10], in [11] and in experiment [12] was “inactive” throughout. For the same compound, the Potency result in experiment [13], in experiment [14], in [15], in experiment [16] and in experiment [17] was “inactive” throughout.

`CC(=O)c1ccc([N+](=O)[O-])cc1`: the Potency entry in experiment [1], in experiment [2], in [3], in experiment [4], in experiment [5] and in experiment [6] was “inactive” throughout. Moreover, the Potency result in experiment [7], in experiment [8], in experiment [9], in [10], in experiment [11] and in [12] was “inactive” throughout. For the same compound, the Potency entry in [13], in experiment [14], in experiment [15], in [18], in [16] and in experiment [17] was “inactive” in each case.

Take `c1ccc(-c2nc[nH]c2-c2ccccc2)cc1`: the Potency entry in experiment [1], in experiment [2], in experiment [3], in experiment [4], in [5] and in experiment [6] was “inactive” each time. Moreover, the Potency result in experiment [7], in [8], in experiment [10], in experiment [11], in experiment [12] and in experiment [13] was “inactive” throughout. Besides, the Potency entry in experiment [14], in experiment [15], in experiment [16] and in [17] was “inactive” each time. In experiment [9], the Potency is 3.65 µM (active).
